Test [1] in a line: qHTS assay to identify small molecule agonists of the hypoxia (HIF-1) signaling pathway - cell viability counter screen (AID 1224844; calls by dose curve; further: nearly all actives have a fitted effect of over 50% in size; further: potency means the concentration at half of the fitted maximal effect). Summed up: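 HRE-bla ME-180 cells, 2,000/well in 0.5% dialyzed FBS medium, treated 17 h at 37C with compounds. Viability read in the same wells as the bla reporter, by CellTiter-Glo luminescence after 30 min at room temperature.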
(Quantitative high-throughput screening tests each substance at several concentrations.)

Test [2] in a line: qHTS assay to identify small molecule agonists of H2AX (AID 1224845; active means well fitted activation curve with a large enough effect in the signal ratio in the repeat runs, not every such curve was filed as active; the % refers to the signal ratio). Summed up: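 Wild-type CHO-K1 cells, plated overnight, exposed 3hr at 37C to 15 concentrations (0.76% DMSO final). Lysed, then HTRF anti-pH2AX (S139) cryptate and anti-H2AX-d2 antibodies, 24 hr room temperature; 665/620 nm emission read.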
The nature of test [3]: qHTS assay to identify small molecule agonists of the hypoxia (HIF-1) signaling pathway (AID 1224846; active means well fitted activation curve with a large enough effect in the signal ratio in the repeat runs, not every such curve was filed as active; the % refers to the signal ratio). An outline of the steps: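 HRE-bla ME-180 beta-lactamase reporter cells in medium with 0.5% dialyzed FBS, pre-incubated 5 h then exposed to compounds 17 h at 37C, 5% CO2; reporter induction read with CCF4-AM FRET substrate.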
A short description of test [4]: qHTS assay to identify small molecule agonists of H2AX - cell viability counter screen (AID 1224847; calls by dose curve; further: top concentration of the series differs between compounds; nearly all actives have a fitted effect of over 30% in size). An outline of the steps: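 CHO-K1 wt, 1000 cells/well, o/n 37C; cpds 15 conc, 3 h 37C, 0.76% DMSO; CellTiter-Glo, 30 min RT, luminescence.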
A short description of test [5]: qHTS RealTime-Glo MT Cell Viability Assay in HepG2 cells - 24 hour (AID 1224867). Further: nearly all actives have a fitted effect of over 50% in size. An outline of the steps:
(§1)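 HepG2 suspension premixed with RealTime-Glo reagents is plated at 600 cells per well and left 5 h at 37 C/5% CO2. Compounds in DMSO then go in, and bioluminescence reflecting viable cell number is recorded over 40 h.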

A short description of test [6]: qHTS RealTime-Glo MT Cell Viability Assay in HEK293 cells - 32 hour (AID 1224868). Further: top concentration of the series differs between compounds; nearly all actives have a fitted effect of over 50% in size. Summed up:
(§2)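 Reads taken at 0, 8, 16, 24, 32 and 40 h from the same wells. HEK293 cells (600/well) carried RealTime-Glo reagents from seeding, with compound added after a 5 h settle at 37 C.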

Test [7] can be described thus: A CellTox Green Cytotoxicity Assay to monitor cytotoxicity in HEK293 cells - 0 hour (AID 1224869). Further: nearly all actives have a fitted effect of over 50% in size. Summed up:
(§3)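 HEK293 cells, 600/well, were preincubated 5 hours and then exposed to compounds at 37 C for up to 40 hours. A cell-impermeant cyanine dye staining dead-cell DNA was read by fluorescence at 0, 8, 16, 24, 32 and 40 h time points.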

Test [8] is described as follows: qHTS RealTime-Glo MT Cell Viability Assay in HepG2 cells - 40 hour (AID 1224870). Further: nearly all actives have a fitted effect of over 50% in size. Summed up:
(§4)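 HepG2 cells (600/well) mixed with RealTime-Glo MT reagent, settled 5 h at 37 C/5% CO2 before compound addition. Nonlytic NanoLuc luminescence from viable-cell prosubstrate reduction read repeatedly during 40 h treatment at 37 C.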

Test [9] in a line: A CellTox Green Cytotoxicity Assay to monitor cytotoxicity in HEK293 cells - 40 hour (AID 1224871). Further: nearly all actives have a fitted effect of over 45% in size. Summed up:
as §3

A short description of test [10]: qHTS RealTime-Glo MT Cell Viability Assay in HEK293 cells - 16 hour (AID 1224872). Summed up: as §2
Test [11] is described as follows: qHTS RealTime-Glo MT Cell Viability Assay in HepG2 cells - 8 hour (AID 1224873). Further: nearly all actives have a fitted effect of over 55% in size. Summed up: as §4
Test [12] in a line: qHTS RealTime-Glo MT Cell Viability Assay in HEK293 cells - 40 hour (AID 1224874). Further: nearly all actives have a fitted effect of over 50% in size. The conditions noted are these: RealTime-Glo luminescence; max response: stronger effect = lower value. Summed up: (§5)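 600 cells/well were plated with the nonlytic NanoLuc/prosubstrate reagent, pre-incubated 5 h, then given 23 nL of compound in DMSO. Incubation at 37 C for 40 h, with luminescence from viable-cell-reduced substrate read repeatedly from 0 h.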

A short description of test [13]: A CellTox Green Cytotoxicity Assay to monitor cytotoxicity in HEK293 cells - 24 hour (AID 1224875). Further: series mostly up to about 77 µM; nearly all actives have a fitted effect of over 45% in size. An outline of the steps: as §3
Test [14] in a line: A CellTox Green Cytotoxicity Assay to monitor cytotoxicity in HepG2 cells - 16 hour (AID 1224876). Further: nearly all actives have a fitted effect of over 45% in size. An outline of the steps: (§6)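 HepG2 cells, 600/well, preincubated 5 h with CellTox Green dye, then exposed to Tox21 compounds in DMSO at 37 C for up to 40 h. Dead-cell DNA fluorescence read at the indicated time point.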
Test [15] is described as follows: qHTS RealTime-Glo MT Cell Viability Assay in HepG2 cells - 32 hour (AID 1224877). Further: nearly all actives have a fitted effect of over 55% in size. Summed up:
as §1

Test [16] can be described thus: A CellTox Green Cytotoxicity Assay to monitor cytotoxicity in HepG2 cells - 24 hour (AID 1224878). Further: nearly all actives have a fitted effect of over 45% in size. Summed up: as §6
Test [17] can be described thus: A CellTox Green Cytotoxicity Assay to monitor cytotoxicity in HepG2 cells - 40 hour (AID 1224879). Further: nearly all actives have a fitted effect of over 40% in size. An outline of the steps:
as §6

Test [18] can be described thus: qHTS RealTime-Glo MT Cell Viability Assay in HEK293 cells - 0 hour (AID 1224880). An outline of the steps:
as §5

“And” between values parts separate entries of the source, which are not always exact repeats. Equal entries are not always repeated. Inconclusive results are not listed. Some compounds were tested as several samples or in several runs, with calls that do not always agree. The source made the active and inactive calls. Unless noted, the call rests on the fitted dose curve; in most records, active means well fitted curve in the direction sought with a large enough effect in the repeat runs; inconclusive means weak or mixed curves; inactive means no such curve, though single readings can be large; an effect the other way counts as inactive or inconclusive.
On the % scale 0 is the no-effect control and ±100 the full control effect.

On to `CCN(C(C)=O)c1cccc(-c2ccnc3c(C#N)cnn23)c1`, for which the Potency result in test [1], in [2], in test [4], in [5], in test [6] and in test [7] was “inactive” in each case. The Potency result in test [8], in test [9], in [10], in [11], in test [13] and in test [14] was “inactive” throughout. In addition, the Potency result in test [15], in test [16] and in test [17] was “inactive” each time. Further, the compound was classed as inactive in test [3] and in [18]. Further, the max response in [12] was -13.6% (inactive).
For `CCCCC#N`, the Potency entry in test [1], in test [2], in test [4], in [5], in [6] and in test [7] was “inactive” each time. Moreover, the Potency result in test [8], in test [9], in [10], in test [13], in test [14] and in test [16] was “inactive” throughout. Also, in [17], the Potency result is “inactive”. For the same compound, the compound was called inactive in test [3] and in test [18]. Besides, the max response in test [12] is -2.33% (inactive).
Take `O=C(O)C(Cl)(Cl)Br`: the Potency entry in test [1], in test [2], in test [4], in test [5], in test [6] and in [7] was “inactive” each time. In addition, the Potency entry in test [8], in test [9], in test [10], in [11], in test [14] and in test [15] was “inactive” each time. The Potency result in test [16] and in [17] was “inactive” in each case. The compound was classed as inactive in test [3] and in test [18]. Further, the max response in [12] is 0.585% (inactive).
As for `OC[P+](CO)(CO)CO`, the Potency in test [1] was 44.2 µM (active) and inactive. For the same compound, the Potency result in test [2], in test [4], in test [5], in test [6], in [7] and in test [8] was “inactive” each time. The Potency entry in test [9], in [10], in test [11], in test [13], in test [14] and in test [15] was “inactive” throughout. Besides, the Potency entry in test [16] and in test [17] was “inactive” throughout. The call in test [3] and in test [18] was inactive. The max response in test [12] is 5.15% (inactive) and -10.7% (inactive).
For the compound `NC(=O)CF`, the Potency result in test [1], in [2], in [4], in test [5], in test [6] and in test [7] was “inactive” throughout. Further, the Potency result in test [8], in test [9], in [10], in test [13], in test [15] and in test [16] was “inactive” each time. The Potency entry in test [17] was “inactive”. The result in test [3] and in test [18] was inactive. Further, the max response in [12] was -4.69% (inactive).
Regarding `FC(Cl)(Cl)C(F)(Cl)Cl`, the Potency entry in test [1], in [2], in [4], in [5], in [6] and in [8] was “inactive” throughout. Further, the Potency result in test [9], in [10], in test [11], in [13], in [14] and in [15] was “inactive” throughout. Moreover, the Potency entry in test [16] and in [17] was “inactive” each time. For the same compound, the outcome in [3] and in test [18] was inactive. Further, the max response in test [12] was -10.6% (inactive).
On to `OCCCl`, for which the Potency result in [1], in test [2], in test [4], in test [5], in test [6] and in test [8] was “inactive” in each case. For the same compound, the Potency entry in [9], in test [10], in test [11], in test [13], in test [14] and in [15] was “inactive” throughout. For the same compound, the Potency result in [16] and in test [17] was “inactive” in each case. The compound was classed as inactive in test [3] and in [18]. Also, the max response in test [12] was 0.0487% (inactive).
For the compound `CC(C)(C)c1ccc(CCOc2ncnc3ccccc23)cc1`, the Potency entry in test [1], in test [2], in test [4], in [5], in test [6] and in test [7] was “inactive” in each case. Further, the Potency result in test [8], in test [9], in test [10], in test [11], in [13] and in [14] was “inactive” throughout. Also, the Potency result in [15] was “inactive”. The outcome in [3] and in [18] was inactive. Besides, the max response in test [12] is 3.46% (inactive).
For the compound `CC(Oc1cc(Cl)c(Cl)cc1Cl)C(=O)O` (stereo not drawn), the Potency result in test [1], in test [2], in test [4], in test [5], in test [6] and in test [7] was “inactive” each time. The Potency result in [8], in [9], in test [10], in [11], in test [13] and in [14] was “inactive” throughout. Moreover, the Potency entry in test [15], in test [16] and in test [17] was “inactive” in each case. Further, the call in [3] and in test [18] was inactive. The max response in test [12] is 3.67% (inactive).
With `CCCC1CCCCN1` (stereo not drawn), the Potency result in [1], in [2], in test [4], in test [5], in test [6] and in test [7] was “inactive” throughout. The Potency result in test [8], in [9], in test [10], in [11], in test [13] and in test [14] was “inactive” each time. Besides, the Potency result in test [16] and in test [17] was “inactive” each time. In addition, the outcome in [3] and in [18] was inactive. In addition, the max response in [12] is 5.87% (inactive).
With `Cc1ncc(C[n+]2csc(CCO)c2C)c(N)n1`, the Potency result in test [1], in test [2], in test [4], in test [5], in test [6] and in test [7] was “inactive” each time. Also, the Potency result in [8], in test [9], in test [10], in [11], in test [13] and in [14] was “inactive” each time. The Potency result in test [15], in test [16] and in [17] was “inactive” in each case. Besides, the max response in test [12] was -4.98% (inactive). The compound was classed as inactive in [18].
Consider `COc1ccc2c(c1OC)C(=O)O[C@H]2[C@@H]1c2cc3c(cc2CCN1C)OCO3`, for which the Potency entry in test [1], in test [2], in [4], in [5], in [6] and in [7] was “inactive” each time. The Potency result in test [8], in test [9], in [10], in test [11], in [13] and in test [14] was “inactive” in each case. Moreover, the Potency entry in test [15], in [16] and in test [17] was “inactive” in each case. The max response in test [12] is 4.68% (inactive). Besides, the outcome in [18] was inactive.
Consider `CCOP(=O)(O)C(N)=O`, for which the Potency entry in [1], in test [2], in test [4], in test [5], in test [6] and in [8] was “inactive” in each case. For the same compound, the Potency result in [9], in [10], in test [11], in test [13], in test [15] and in test [16] was “inactive” throughout. Moreover, in test [17], the Potency result is “inactive”. In addition, the outcome in test [3] and in [18] was inactive. Moreover, in test [12], the max response was 20.4% (inactive).
Consider `O=C(O)C(F)(F)C(F)(F)C(F)(F)C(F)(F)C(F)(F)C(F)(F)C(F)(F)C(F)(F)F`, for which the Potency in test [1] is 8.71 µM (active). Moreover, the Potency result in test [2], in test [4], in test [6], in [8], in test [9] and in test [10] was “inactive” each time. Moreover, the Potency result in [13], in test [14], in test [16] and in test [17] was “inactive” throughout. Further, the call in test [3] and in test [18] was inactive.

(Values after PubChem BioAssay (Tox21).)
